Source: PubChem (Paczesny and Yang Labs, IUPUI and University of Michigan)
ST2 inh – IL1RL1 inhibition; actives 2.3% (n = 78,000); Q01638; AlphaLISA ST2-Fc/biotin-IL-33 interaction, 1 h; inhibition, % for hits at 17 µM; in the data active = inhibition above about 30%
Target sequence (Q01638 whole entry, looked up): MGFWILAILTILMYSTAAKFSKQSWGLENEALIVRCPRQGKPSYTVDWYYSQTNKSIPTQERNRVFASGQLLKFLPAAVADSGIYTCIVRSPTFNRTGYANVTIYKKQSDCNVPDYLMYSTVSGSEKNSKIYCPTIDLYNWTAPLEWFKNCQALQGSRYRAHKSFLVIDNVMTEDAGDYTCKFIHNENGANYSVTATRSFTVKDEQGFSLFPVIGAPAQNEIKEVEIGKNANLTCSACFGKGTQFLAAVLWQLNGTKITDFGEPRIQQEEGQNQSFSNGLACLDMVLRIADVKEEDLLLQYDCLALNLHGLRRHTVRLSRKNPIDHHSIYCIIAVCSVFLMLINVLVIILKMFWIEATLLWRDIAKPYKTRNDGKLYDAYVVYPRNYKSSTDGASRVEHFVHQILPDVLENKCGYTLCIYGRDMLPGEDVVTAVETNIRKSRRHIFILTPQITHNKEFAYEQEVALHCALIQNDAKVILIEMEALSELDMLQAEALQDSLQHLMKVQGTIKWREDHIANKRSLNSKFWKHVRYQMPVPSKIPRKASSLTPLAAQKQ
* marks the source's active call; other numbers are inactive results; i = inactive; ! = a repeat was not active. This is one part of a sample in which hits are shown more often than they occur.

SMILES | ST2 inh
COc1ccc(C=Nc2ccc(O)cc2)c(OC)c1 | 32%*
O=C1Nc2ccccc2N(O)N1c1ccc([N+](=O)[O-])cc1 | i
CN(C)c1ccc(-c2nc3cc(NC(=O)Cc4ccccc4)ccc3o2)cc1 | i
CCC(C)n1c(Cc2ccc(O)cc2)n[nH]c1=O (stereo not drawn) | 33%*
COc1ccc(C2C(C(=O)Nc3ccccn3)=C(C)NC3=C2C(=O)CCC3)cc1 (stereo not drawn) | i
NC(=O)c1ccccc1 | i
NC(=O)CSc1nc2ccccc2n1CC(N)=O | i
CC(C)Cn1cc(C(=O)N2CCN(c3ccccc3F)CC2)c2c3ccccc3n(C)c2c1=O | i
COc1ccc(/C=N\OCc2cccc(Br)c2)cc1OC | i
Cc1cc(C)nc(SCC(=O)OCC(=O)N2c3ccccc3Sc3ccccc32)n1 | i
CN(CC(O)c1ccccc1)C(=O)c1ccc2oc(CCc3ccccc3)nc2c1 (stereo not drawn) | i
COc1ccc2nc3oc(C(=O)NCc4cccs4)cc3cc2c1 | 35%*
Cn1c2nc3ccc(Br)cc3c-2nc2ccccc21 | 37%*
O=C1C(Nc2ccccc2)=CC(=NS(=O)(=O)c2cccs2)c2ccccc21 | 86%*
N#Cc1c(-n2ncnc2-c2ccc3c(c2)OCO3)sc2c1CCCCC2 | 35%*!
COc1ccc(S(=O)(=O)N2CCC(C(=O)O)CC2)cc1[N+](=O)[O-] | i
N#CC1=C(N)Oc2cc(N)ccc2C1c1ccc(Cl)c(Cl)c1 (stereo not drawn) | i
CCN(CC)c1ccc(NC(=O)CCN2C(=O)c3ccccc3C2=O)cc1 | i
O=C(Nc1nc(-c2cccs2)cs1)c1ccc(Br)cc1 | i
COc1ccc(CCNC(=O)c2ccc(Cn3c(=O)[nH]c4ccsc4c3=O)cc2)cc1OC | i
O=[N+]([O-])c1ccc(N2CCCC2)cc1N1CCOCC1 | i
CC(=O)c1ccc(NC(=O)COc2cc(C)ccc2C)cc1 | i
COc1ccc(Cl)cc1/C=C1\C(=O)N(c2ccc(Cl)c(C(=O)O)c2)N=C1C | 74%*
CCOc1ccc(N=C2S/C(=C\c3ccc(N(C)C)cc3)C(=O)N2CC)cc1 | 56%*
COc1ccc(-n2c(N)c(C#N)c3nc4ccccc4nc32)c(OC)c1 | 32%*
SMILES | ST2 inh
N#C/C(=C\c1cccs1)c1nc(-c2ccc(Cl)c(Cl)c2)cs1 | i
CCc1nc2ccc(C(=O)NC3CC3)cc2nc1CC | i
COc1ccc(-c2[nH]c3ccccc3c2C(C[N+](=O)[O-])c2ccco2)cc1 (stereo not drawn) | i
CN1CCC(N2C[C@H](O)C[C@H]2c2nc(Cc3ccc(F)cc3Cl)no2)CC1 | 31%*
COc1ccc(C2SCC(=O)N2c2ccccc2)cc1 (stereo not drawn) | i
COc1cc2c(C(=O)NCCCN3CCCC3)cn(C)c(=O)c2cc1OC | i
COc1ccccc1C(=O)OCCCN(C1=NS(=O)(=O)c2ccccc21)c1ccccc1 | i
CCOc1ccc(C2CC(c3ccc(Cl)cc3)n3nc(N)nc3N2)cc1 (stereo not drawn) | i
CN(C(=O)COc1ccccc1Cl)c1ccccc1 | i
CCc1cc2c(=O)oc(-c3ccccc3C)nc2s1 | 33%*
Cn1c(=O)[nH]c(=O)c2c1nc(CN1CCN(Cc3ccccc3)CC1)n2CCc1ccccc1 | i
Cc1nc2ccccc2c(=O)[nH]1 | i
O=C(Nc1ccc(N2CCCC2)cc1)c1cc(Br)ccc1Cl | 34%*
NC(=O)CSc1nc2c([nH]c3ccccc32)c(=O)n1-c1ccccc1 | i
CCOC(=O)N1CCC(NCCCn2cc(C)cn2)CC1 | i
O=c1[nH]c(/C=C\c2ccccc2Cl)nc2ccccc12 | 44%*
CCOc1ccc2c(c1)CN(c1cc(C)cc(C)c1)CO2 | i
O=[N+]([O-])c1cccc(-c2noc([C@@H]3C[C@@H](O)CN3Cc3ccc(Cl)cc3)n2)c1 | i
Nc1nonc1-c1noc(COc2ccc(Br)cc2)n1 | i
CCOc1ccc(C2CC(c3c(F)cccc3Cl)n3ncnc3N2)cc1 (stereo not drawn) | i
Cc1ccc(NS(=O)(=O)c2ccc(F)cc2)c(C)c1 | i
COc1ccc(N=C2SCC(=O)N2c2ccc(OC)cc2)cc1 | i
O=C(Nc1ccncc1[N+](=O)[O-])c1ccccc1F | i
CN(C)c1ccc(NC(=O)c2ccc(Cl)cc2)cc1 | i
CCC(CC)C(=O)Nc1ccc(Nc2nc(C)cc(Nc3ccc(C)cc3)n2)cc1 | i
SMILES | ST2 inh
COc1ccccc1NC1=CC(=O)CC(c2ccccc2)C1 (stereo not drawn) | i
COC(=O)[C@@H]1CN(C(=O)c2ccc(OC)cc2)CCN1C(C)=O | i
CCc1nc(C)c(C(=O)N2CCC(O)(CN(C)C)C2)o1 (stereo not drawn) | i
COc1ccc(C2CC(=O)C3=C(C2)OC(N)=C(C#N)C3c2cccc(Br)c2)cc1 (stereo not drawn) | i
O=c1oc2cc(OCc3ccc([N+](=O)[O-])cc3)ccc2c2c1CCC2 | i
Oc1ccc(CCn2ccnc2-c2cccc(F)c2F)cc1 | i
Cc1ccc(-c2noc(CCC(=O)N(C)c3cccc(C)c3)n2)cc1 | i
Cc1ccccc1NCN1C(=O)c2cccc([N+](=O)[O-])c2C1=O | i
Cc1ccc(S(=O)(=O)N2CCc3ccccc32)cc1[N+](=O)[O-] | 36%*
COc1ccc2[nH]c(=O)c(CN3CCC(NS(C)(=O)=O)CC3)cc2c1 | i
Cc1ccc(C(=O)Nc2nc(-c3ccc(F)cc3)cs2)o1 | i
COc1cc(NC(=O)c2ccc(-c3ccccc3)cc2)c(OC)cc1Cl | i
COc1ccc(CCNc2oc(COc3ccccc3C)nc2C#N)cc1 | 38%*
CCN(CC)c1ccc(C(=O)Nc2nc3ccc4sc(C)nc4c3s2)cc1 | i
Cn1c(=NC(=O)CSCC(=O)N2CCCc3ccccc32)sc2ccccc21 | i
COc1cc(C)c(NC(=O)c2cc(OC)c(OC)c(OC)c2)cc1C(C)C | i
O=C(Nc1ccc2oc(-c3ccc(F)cc3)nc2c1)c1ccccc1 | i
Cn1c(C(=O)NCc2ccccc2)cc2c(=O)n3ccccc3nc21 | i
Cc1cc(NC(=O)c2noc3c2CC(C)CC3)no1 (stereo not drawn) | i
Cc1ccc(N=Cc2nc(-c3ccccc3)oc2O)c(Br)c1 | i
CCOC(=O)C1(Cc2ccccc2Cl)CCN(C(=O)C#Cc2ccccc2)CC1 | i
COc1ccc(-c2oc3ncn(CCO)c(=N)c3c2-c2ccc(OC)cc2)cc1 | i
CCN(CC)C(=O)c1c[nH]c2ccc(S(=O)(=O)Nc3cccc(Cl)c3C)cc2c1=O | i
CCc1ccccc1NC1c2ccccc2C(=O)N1Cc1ccccc1 (stereo not drawn) | i
CCOc1ccc(C2Oc3nc(SC)nnc3-c3ccccc3N2C(C)=O)cc1C (stereo not drawn) | i
CCOc1ccc2cc(-c3nnc(-c4cccc(Br)c4)o3)c(=O)oc2c1 | i
COCCN1CCC(Cn2cnnc2)C1 (stereo not drawn) | i
